Compound activity from PubChem BioAssay.
Hits are enriched below; roughly 3.4% of the tested compounds scored in any of these assays.
PLCg1 inh – blocks human PLC-gamma1 enzyme activity | AID 720700 | P19174 | purified PLC-gamma1, fluorogenic substrate, fluorescence | inhibition, % at 12.2 µM | 370,000 tested, 0.84% active; in the data active = inhibition above about 9.5%
ADAM10 inh – inhibits human ADAM10; O14672; recombinant ADAM10, EDANS/DABCYL FRET peptide cleavage, 3 h; inhibition, % at 7 µM; 370,000 tested, 0.62% active; AID 720582;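 active = inhibition above a per-campaign cutoff equal to the mean of compounds falling between control-based bounds plus 3 SD, cut at about 20% in these data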;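 note: 0% = DMSO wells while the 100% control is not disclosed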
ADAM17 inh – inhibits human ADAM17 | P78536 | recombinant ADAM17, EDANS/DABCYL FRET peptide cleavage | inhibition, % at 6.95 µM | 370,000 tested, 0.83% active | AID 720648;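 active = inhibition above the mean of compounds lying between control limits plus 3 SD, set per campaign, cut at about 8.5% in these data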;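 note: 0% = DMSO-only wells as the low control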
KLK7 zymogen act – activators of human kallikrein-7 zymogen; activation, % at 7 µM; 370,000 tested, 0.9% active; purified proKLK7, EDANS-DABCYL substrate fluorescence; 100% is mature enzyme control, 0% vehicle; AID 652039;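 active = activation above the mean of all tested compounds plus 3 SD, computed per campaign excluding outliers beyond control limits, cut at about 13% in these data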
HGIII-sPLA2 inh – Blocks human group III sPLA2 activity; QFRET BODIPY PC-A2 liposome hydrolysis, fluorescence; Q9NZ20; 370,000 tested, 0.56% active; inhibition, % at 12.2 µM; AID 743126;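 active = inhibition above mean plus 3 SD of compounds lying within the high and low control bounds, cut at about 19% in these data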;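 note: 0% = median of test compound wells and 100% = no enzyme DMSO wells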
PLC-beta3 inh – PLC-beta3 (human) inhibition, primary screen; 370,000 tested, 0.18% active; inhibition, % at 12.2 µM; Q01970; Purified PLC-beta3, fluorogenic substrate, fluorescence;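 note: 0% = median of compound wells on plate and 100% = full blocker control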
PLCgamma1 ctr – PLC-gamma1 inhibition, counter-screen for PLC-beta3 hits | shares compounds with PLCg1 inh | purified PLC-gamma1, fluorogenic substrate, fluorescence | inhibition, % at 12.3 µM | 3,300 tested, 3.1% active; in the data active = inhibition above about 9.5%
PLCbeta3 conf – confirmation of human PLC-beta3 inhibitors | shares compounds with PLCg1 inh | purified PLC-beta3, fluorogenic substrate fluorescence | inhibition, % at 12.3 µM | 3,300 tested, 1% active | AID 743261
Numbers without * were called inactive; i = inactive; · = not tested or not shown. Cut-off read from the data, not from the text of the source, unless noted: active = inhibition above about 11%; inactive = the rest.

SMILES	PLCg1 inh	ADAM10 inh	ADAM17 inh	KLK7 zymogen act	HGIII-sPLA2 inh	PLC-beta3 inh	PLCgamma1 ctr	PLCbeta3 conf
COC(=O)[C@]12C[C@H](CC(=O)NCc3cccc4ccccc34)C(=O)N(Cc3ccc4c(c3)OCO4)C1=C[C@H](COCc1ccccc1)O[C@@H]2C	-1	17	3	0	-10	-2	·	·
CO[C@@H]1[C@H](O)CC[C@]2(O)CN(c3ccc(F)cc3)[C@](C)([C@H](O)CC=C(C)C)[C@@H]12	-3	-6	2	0	6	-6	·	·
CC12CN3CC(C)(CN(C1)C3c1ccc3c(c1)OCO3)C2 (centres undefined)	3	1	-1	-1	-3	4	·	·
CC(C)C[C@H]1COc2cccc(N3CCCCC3)c2S(=O)(=O)N1	-6	-6	-2	0	2	0	·	·
CCN1CCC(CNCc2cn(-c3ccc(OC)cc3)nc2-c2ccccc2Cl)C1 (centres undefined)	2	7	1	0	-1	2	·	·
NC(=O)CSc1nc2c(sc(=S)n2-c2ccccc2)c(=O)[nH]1	10*	5	2	-1	8	-1	-3	1
COc1ccc(-c2nc(N)nc(C(F)(F)F)c2-c2csc(C)n2)c(O)c1	11*	4	-3	0	11	-6	-5	-6
Cc1ccc(OC2CCN(C(=O)[C@H]3O[C@@H](n4cnc5c(N)ncnc54)[C@H](O)[C@@H]3O)CC2)cc1	3	-7	-5	0	11	3	·	·
COC(=O)C1=C(C)N(Cc2ccccc2C(F)(F)F)C(=NCc2ccc(OC)cc2)NC1c1ccccc1 (centres undefined)	5	-3	-1	0	-8	0	·	·
Cc1cc(NC(=O)C2C3C(=O)N(Cc4ccc(Cl)cc4)C(C(=O)NCc4ccccc4)C34C=CC2(C)O4)no1 (centres undefined)	10*	10	7	0	-8	13*	-4	-2
CCCC(C(=O)NC1CCCC1)N(Cc1ccc(OC)cc1)C(=O)c1snc(C(N)=O)c1N (centres undefined)	-44	-83	-31	1	-1	-72	·	·
C[C@H]1CCC[C@]2(O[C@@H](CCO)C[C@@H](O)[C@@H]2O)O1	9.9*	-1	5	-1	9	7	-5	2
CC(C)(C)OC(=O)NCc1cc(F)ccc1/C=C/S(=O)(=O)NC1CCCC1	9.8*	5	4	0	8	4	-2	2
FC(F)(F)c1ccccc1N/N=C/c1cccnc1	10*	15	6	1	6	-3	1	-2
CCC(C)(C)NC(=O)CN(Cc1ccc(F)cc1)C(=O)CCC(=O)Nc1ccccn1	-1	3	0	1	1	-3	·	·
CCOc1ccc(Cl)cc1S(=O)(=O)N1CCN(c2ccc(C)c(C)c2)CC1	10*	-4	0	-1	-1	2	-8	-3
COc1cccc(C2c3c(-c4ccccc4)n[nH]c3C(=O)N2c2ccc(C(=O)O)cc2)c1 (centres undefined)	2	-2	-3	0	-9	0	·	·
O=[N+]([O-])c1cc(C(F)(F)F)ccc1NCCCCNS(=O)(=O)c1ccc(Cl)cc1	5	6	3	0	2	11*	9	5
O=C(CC[C@H]1O[C@@H](n2cnc3c(NC(=O)c4ccccc4)ncnc32)[C@H](O)[C@@H]1O)NCCCN1CCOCC1	-1	-2	-2	0	3	5	·	·
COc1cc(/C=N/Nc2nc(Nc3ccccc3)nc(-n3nc(C)cc3C)n2)cc(OC)c1OC	-13	-2	-2	-4	0	-19	·	·
COc1cccc(/C=C2/Sc3ccc(C(=O)NC4CC4)cc3NC2=O)c1	-10	-6	-3	-1	-7	-15	·	·
Cc1ccccc1-n1ccnc1SCC(=O)O	8	10	4	0	0	12*	-4	-5
Cn1cc(CNCc2cnc3ccccn23)c(-c2ccc(Oc3ccccc3)cc2)n1	15*	-11	-3	0	-8	8	2	5
O=C(N/N=C/c1cccc(F)c1)c1c(O)c2c([nH]c1=O)CCCC2	6	5	4	0	4	12*	-2	0
NC(=O)NC(=O)C(Nc1ccc(N2CCCCC2)cc1)c1ccccc1 (centres undefined)	-51	-10	-3	-1	1	-83	·	·
SMILES	PLCg1 inh	ADAM10 inh	ADAM17 inh	KLK7 zymogen act	HGIII-sPLA2 inh	PLC-beta3 inh	PLCgamma1 ctr	PLCbeta3 conf
COc1ccc(Br)cc1/C=N/n1c(COc2ccccc2)n[nH]c1=S	11*	9	3	0	3	-3	-49	-43
COc1ccc2c(c1)CCCC21NC(=O)N(CC(=O)N2CC(C)OC(C)C2)C1=O (centres undefined)	13*	7	2	0	3	0	-1	-2
Cc1ccsc1/C=N/NC(=O)C1CC(=O)N(c2ccccc2)C1 (centres undefined)	3	9	6	0	2	11*	4	3
CCCC1CCC2(CC1)CCC2OC(=S)Nc1cccc(C(F)(F)F)c1 (centres undefined)	1	-10	-2	·	5	1	·	·
Cc1c(N2C(=O)c3cccc4cccc(c34)C2=O)c(=O)n(-c2ccccc2)n1C	9.8*	9	5	-1	1	12*	14*	5
N/C(=N\OC(=O)c1ccc2c(c1)OCO2)c1ccncc1	13*	2	5	0	7	-5	-4	-2
Cc1ccc(C2(C)NC(=O)N(CC(=O)Nc3cc(S(=O)(=O)N4CCOCC4)ccc3C)C2=O)cc1 (centres undefined)	10*	10	4	0	-11	9	-3	2
COc1ccc(Cl)cc1S(=O)(=O)N(C)CC(=O)NCc1ccccn1	9.6*	-9	-4	-1	4	-6	-1	1
CC(C)Oc1ccc(C(=O)Nc2ccc([N+](=O)[O-])cc2)cc1	10*	7	-3	1	12	0	-3	-1
COc1ccccc1/C=C1/C(=O)N(c2ccccc2)N=C1C	28*	5	-3	0	10	0	-7	-3
Cc1ccc(S(=O)(=O)NN2C(=O)c3ccccc3NC2c2ccccc2O)cc1 (centres undefined)	-42	-53	-17	3	3	-46	·	·
C=C1[C@@H](CCO)N(S(=O)C(C)(C)C)C[C@@H]1C (some centres undefined)	1	-1	-1	0	-2	2	·	·
Cc1ccc(NC(=S)NCc2ccccc2)cc1S(=O)(=O)N1CCCCC1	14*	16	8	0	-7	9	5	8
COC(=O)[C@]12C[C@H](CC(=O)NCc3cccc(C(F)(F)F)c3)C(=O)N(CCC3=CCCCC3)C1=C[C@H](C(C)(C)C)O[C@@H]2C	1	9	4	-1	-18	4	·	·
COc1ccc(S(=O)(=O)N(C)CC(=O)Nc2ccc(C(N)=O)cc2)cc1OC	1	-5	-2	0	2	-1	·	·
COc1cc2sc3cc(NCCCN4CCOCC4)ccc3c(=O)c2cc1OC	i	i	-295	-50	-17	i	·	·
CC(=O)NNc1nc(-c2ccc(NC(C)=O)cc2)cs1	-138	-6	-1	-6	0	-144	·	·
